Counter-ions that a name gives are not always drawn.
Legend:
Conditions in all cases: 10 µM; exposure time 6 h
[1] = tested on: Danio rerio larvae (5 dpf); assay: difference in excitability vs DMSO (percentage points); higher = more excitable than DMSO
Method in brief: (§1)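 Library compounds were tested at 10 µM final in 100 µL egg water on wild-type 5 dpf zebrafish larvae in 96-well plates for 6 h, with 48 larvae per compound. After 3 h, plates at 28.5 ℃ were imaged every 6 s during a 3-h run of moving lines and 100 ms, 400Hz tones. Behaviours were quantified by Z-LaP Tracker and reported as the compound mean less the vehicle control mean, in percentage points.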

[2] = tested on: Danio rerio larvae (5 dpf); assay: difference in startle response vs DMSO (percentage points); higher = stronger startle than DMSO
Method in brief: as §1

[3] = tested on: Danio rerio larvae (5 dpf); assay: difference in activity during first hour vs DMSO (percentage points); higher = more activity than DMSO
Method in brief: as §1

[4] = tested on: Danio rerio larvae (5 dpf); assay: difference in habituation to acoustic stimuli vs DMSO (percentage points); higher = more habituation than DMSO
Method in brief: as §1

[5] = tested on: Danio rerio larvae (5 dpf); assay: difference in combined optomotor response to red, green and blue moving lines vs DMSO (percentage points); higher = stronger optomotor response than DMSO
Method in brief: as §1

SMILES | difference in excitability [1] | difference in startle response [2] | difference in activity during first hour [3] | difference in habituation to acoustic stimuli [4] | difference [5]
CCN(CC)C(=O)/C(C#N)=C/c1cc(O)c(O)c([N+](=O)[O-])c1 [Entacapone] | 5.12 | -3.47 | 4.7 | 3.38 | 3.62
CCCC(=O)O[C@]1(C(=O)COC(C)=O)CC[C@H]2[C@@H]3C[C@H](F)C4=CC(=O)C=C[C@]4(C)[C@@]3(F)[C@@H](O)C[C@@]21C [Difluprednate] | 3.2 | 2.35 | 6.57 | 4.62 | -1.11
CC1OC2(CS1)CN1CCC2CC1 (stereo not given) [Cevimeline (hydrochloride)] | -6.36 | -3.25 | 16.4 | -3.9 | -1.46
CCOC(=O)[C@H](CCc1ccccc1)N[C@H]1CCc2ccccc2N(CC(=O)O)C1=O [Benazepril (hydrochloride)] | 7.01 | 3.34 | -2.03 | -3.43 | -7.74
C=CC[N+]1([C@H]2C[C@H]3[C@@H]4CC[C@H]5C[C@H](O)[C@@H](N6CCOCC6)C[C@]5(C)[C@H]4CC[C@]3(C)[C@H]2OC(C)=O)CCCC1 [Rocuronium (bromide)] | 14.3 | -3.01 | -1.74 | 4.51 | -2.53
CCCCCOc1ccc(-c2ccc(-c3ccc(C(=O)N[C@H]4C[C@@H](O)[C@@H](O)NC(=O)[C@@H]5[C@@H](O)[C@@H](C)CN5C(=O)[C@H]([C@@H](C)O)NC(=O)[C@H]([C@H](O)[C@@H](O)c5ccc(O)cc5)NC(=O)[C@@H]5C[C@@H](O)CN5C(=O)[C@H]([C@@H](C)O)NC4=O)cc3)cc2)cc1 [Anidulafungin] | 9.87 | -9.61 | -17.6 | -10.4 | -18.1
Cc1ccccc1N1C(=O)c2cc(S(N)(=O)=O)c(Cl)cc2NC1C (stereo not given) [Metolazone] | 5.2 | 4.85 | -12.7 | 0.578 | 1.31
CC(C)OC(=O)CCC/C=C\C[C@@H]1[C@@H](CC[C@@H](O)CCc2ccccc2)[C@H](O)C[C@@H]1O [Latanoprost] | 1.84 | -0.286 | 20.8 | 3.23 | 7.08
COC(=O)C1=C(C)NC(C)=C(C(=O)OC)C1c1ccccc1[N+](=O)[O-] [Nifedipine] | 8.58 | -1.47 | -4.95 | 0.749 | 12.1
COc1cc2c(cc1OC)C(=O)C(CC1CCN(Cc3ccccc3)CC1)C2 (stereo not given) [Donepezil] | 12 | -0.487 | -0.402 | -0.748 | -2.38
C#C[C@]1(O)CC[C@H]2[C@@H]3CCc4cc(OC)ccc4[C@H]3CC[C@@]21C [Mestranol] | 23 | -9.55 | -22.7 | 1.6 | -16.5
CCC(=O)NCC[C@@H]1CCc2ccc3c(c21)CCO3 [Ramelteon] | 33 | 0.219 | -13.3 | -1.29 | 6.65
CCCS(=O)(=O)Nc1ccc(F)c(C(=O)c2c[nH]c3ncc(-c4ccc(Cl)cc4)cc23)c1F | -2.43 | -1.48 | -5.03 | 2.88 | -0.602
O=c1[nH]cc(F)c(=O)[nH]1 [5-Fluorouracil] | 4.49 | -1.7 | -1.12 | 0.939 | 0.269
CCCCCCCCCCCCCCCC(=O)OC/C=C(C)/C=C/C=C(C)/C=C/C1=C(C)CCCC1(C)C [Retinyl Palmitate] | 6.81 | 5.22 | 3.08 | 2.4 | -4.44
Nc1nc(=S)c2[nH]cnc2[nH]1 [6-Thioguanine] | 2.87 | -3.35 | 1.36 | 0.958 | 6.09
CCOc1ccccc1OCCN[C@H](C)Cc1ccc(OC)c(S(N)(=O)=O)c1 [Tamsulosin (hydrochloride)] | 25.5 | 3.47 | -3.28 | 1.9 | 1.52
N[C@@H]1CONC1=O [D-Cycloserine] | 6.37 | -2.86 | 4.38 | -2.22 | 10.3
O=C(O)P(=O)(O)O [Foscarnet (sodium salt)] | -6.03 | 6.15 | 20.9 | -1.07 | 4.77
CC(C)(Oc1ccc(C(=O)c2ccc(Cl)cc2)cc1)C(=O)O [Fenofibric Acid] | 2.08 | 4.69 | 11.8 | 0.387 | 6.16
CC(=O)c1ccc(S(=O)(=O)NC(=O)NC2CCCCC2)cc1 [Acetohexamide] | -0.755 | 2.86 | -0.443 | -3.12 | 2.21
CCOC(=O)c1ccc(C#Cc2ccc3c(c2)C(C)(C)CCS3)nc1 [Tazarotene] | 13.2 | -9.42 | 54.2 | -9.47 | -15.1
CC(C)OC(=O)[C@H](C)N[P@](=O)(OC[C@H]1O[C@@H](n2ccc(=O)[nH]c2=O)[C@](C)(F)[C@@H]1O)Oc1ccccc1 | -3.58 | -4.12 | 10 | 1.16 | 6.56
CC(=O)[C@]1(O)Cc2c(O)c3c(c(O)c2[C@@H](O[C@H]2C[C@H](N)[C@H](O)[C@H](C)O2)C1)C(=O)c1ccccc1C3=O [Idarubicin (hydrochloride)] | 12.5 | -1.2 | -5.02 | 1.34 | -1.01
CCOc1ccc(Cc2cc([C@@H]3O[C@H](CO)[C@@H](O)[C@H](O)[C@H]3O)ccc2Cl)cc1 [Dapagliflozin] | -2.18 | 0.361 | -2.82 | -5.36 | 5.64
N[C@@H](CC(=O)N1CCn2c(nnc2C(F)(F)F)C1)Cc1cc(F)c(F)cc1F [(-)-Sitagliptin (phosphate)] | 10.7 | -0.289 | -10.7 | -3.48 | -5.35

SMILES | difference in excitability [1] | difference in startle response [2] | difference in activity during first hour [3] | difference in habituation to acoustic stimuli [4] | difference [5]
OCCN1CCN(CCCN2c3ccccc3Sc3ccc(C(F)(F)F)cc32)CC1 [Fluphenazine (hydrochloride)] | 23.3 | 5.93 | 15.6 | -10.4 | -5.63
S=c1nc[nH]c2nc[nH]c12 [6-Mercaptopurine (hydrate)] | 6.66 | 2.46 | -5.06 | -0.245 | 1.98
CC1=NN(c2ccc(C)c(C)c2)C(=O)/C1=N\Nc1cccc(-c2cccc(C(=O)O)c2)c1O [Eltrombopag] | 19.6 | -0.303 | 17.7 | 1.01 | -0.694
C#C[C@]1(O)CC[C@H]2[C@@H]3CCC4=CC(=O)CC[C@@H]4[C@H]3CC[C@@]21CC [Levonorgestrel] | 2.02 | -3.01 | -12.7 | -0.397 | 3.05
CCCN(CCC)CCc1cccc2c1CC(=O)N2 [Ropinirole (hydrochloride)] | 31.3 | -0.638 | -13.7 | -1.82 | -4.31
CCCCNc1cc(C(=O)O)cc(S(N)(=O)=O)c1Oc1ccccc1 [Bumetanide] | 5.57 | -2.75 | 5.52 | -3.24 | 3.54
COc1cc2ncnc(Nc3ccc(F)c(Cl)c3)c2cc1NC(=O)/C=C/CN1CCCCC1 | 16.4 | 0.667 | -10.7 | -0.587 | 6.72
CCCN(CCC)S(=O)(=O)c1ccc(C(=O)O)cc1 [Probenecid] | -3.91 | 4.06 | 8.09 | 3.84 | 9.2
CN(C)CCC=C1c2ccccc2CCc2ccccc21 [Amitriptyline (hydrochloride)] | 2.65 | 5.98 | -3.87 | -14.7 | -8.17
COc1cc([C@@H]2c3cc4c(cc3[C@@H](O[C@@H]3O[C@@H]5CO[C@@H](c6cccs6)O[C@H]5[C@H](O)[C@H]3O)[C@H]3COC(=O)[C@H]23)OCO4)cc(OC)c1O [Teniposide] | -5.17 | -1.26 | -12 | 3.62 | -8.33
Nc1nc(Cl)nc2c1ncn2[C@@H]1O[C@H](CO)[C@@H](O)[C@@H]1F [Clofarabine] | -0.183 | -0.201 | 0.725 | 2.7 | 1.77
CN1C(C(=O)Nc2ccccn2)=C(O)c2ccccc2S1(=O)=O [Piroxicam] | 12.1 | 0.219 | 4.07 | -1.73 | -0.889
CO/N=C1\C[C@]2(C[C@@H]3C[C@@H](C/C=C(\C)C[C@@H](C)/C=C/C=C4\CO[C@@H]5[C@H](O)C(C)=C[C@@H](C(=O)O3)[C@]45O)O2)O[C@H](/C(C)=C/C(C)C)[C@H]1C [Moxidectin] | 8.4 | -9.21 | -23 | -11.5 | -17
O=C1Cc2cc(CCN3CCN(c4nsc5ccccc45)CC3)c(Cl)cc2N1 [Ziprasidone (hydrochloride hydrate)] | 26.8 | 5.81 | 11.2 | -6.75 | 5.5
O=C(C1CCCCC1)N1CC(=O)N2CCc3ccccc3C2C1 (stereo not given) [Praziquantel] | 27.3 | 13.2 | -17.7 | 11 | 10.4
CC(=O)NS(=O)(=O)c1ccc(N)cc1 [Sulfacetamide (sodium salt)] | 9.42 | 1.32 | -8.28 | 4.81 | 7.06
CO[C@H]1C[C@@H]2CC[C@@H](C)[C@@](O)(O2)C(=O)C(=O)N2CCCC[C@H]2C(=O)O[C@H]([C@H](C)C[C@@H]2CC[C@@H](OCCO)[C@H](OC)C2)CC(=O)[C@H](C)/C=C(\C)[C@@H](O)[C@@H](OC)C(=O)[C@H](C)C[C@H](C)/C=C/C=C/C=C/1C [Everolimus] | 1.38 | 1.06 | 1.4 | -3.73 | 5.32
CN(C/C=C/c1ccccc1)Cc1cccc2ccccc12 [Naftifine (hydrochloride)] | 11.1 | -5.96 | -7.66 | 1 | 7.26
CCOC(=O)C1=C[C@@H](OC(CC)CC)[C@H](NC(C)=O)[C@@H](N)C1 [Oseltamivir (phosphate)] | 1.51 | 3.38 | 8.28 | -5.42 | 3.62
CCCCNc1ccc(C(=O)OCCOCCOCCOCCOCCOCCOCCOCCOCCOC)cc1 [Benzonatate] | 6.12 | 1.4 | -1.8 | 6.2 | -0.0866
CCCCN1CCCCC1C(=O)Nc1c(C)cccc1C (stereo not given) [Bupivacaine] | 0.996 | -2.63 | 13.4 | 2.63 | 6.71
Cc1oncc1C(=O)Nc1ccc(C(F)(F)F)cc1 [Leflunomide] | 20.4 | -4.19 | 4.33 | -10.8 | 2.2
C[C@]12CCC(=O)C=C1CC[C@@H]1[C@@H]2[C@@H](O)C[C@@]2(C)[C@H]1CC[C@]2(O)C(=O)CO [Hydrocortisone] | 1.87 | 0.52 | 14.7 | 1.82 | 9.96
CC(O)C(O)[C@H]1CNc2nc(N)[nH]c(=O)c2N1 (stereo partly drawn) [(6R)-5,6,7,8-tetrahydro-L-Biopterin (hydrochloride)] | 0.358 | -1.51 | -0.551 | 1.85 | 6.59
C=C[C@]1(C)C[C@@H](OC(=O)CS[C@@H]2C[C@H]3CC[C@@H](C2)N3C)[C@]2(C)[C@H](C)CC[C@]3(CCC(=O)[C@H]32)[C@@H](C)[C@@H]1O [Retapamulin] | 25.1 | 5.21 | -2.58 | 1.86 | 5.67
